Laboratory results: PubChem BioAssay AID1159580 (chemical genetic matrix, 2015)
The campaign covered roughly 5,500 compounds. About 2,000 (36%) were called active. Inconclusive results (about 18%) are left out. Cut-off read from the data, not from the text of the source: active = normalized growth mostly below about 0.91 (no sharp cut-off); inconclusive = no clear call, values can overlap the other calls; inactive = mostly above about 0.92. The list shows a part of the results.

Assay: chemical genetic growth profiling, strain panel (AID 1159580);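 note: tested at 20 µM; growth read once vehicle control cultures reached saturation at 30 °C; 1 = growth at the plate median or of vehicle wells; lower values mean less growth of the strain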
Conditions: growth OD

Measured: normalized growth

O=C(O)c1ccccc1C(=O)Nc1ccc(S(=O)(=O)Nc2nccs2)cc1
inactive: S. cerevisiae deletion strains, locus YJR066W, strain TOR1, stronger effect = lower value 0.983 | S. cerevisiae deletion strains, locus YJR075W, strain HOC1, stronger effect = lower value 1.02 | S. cerevisiae deletion strains, locus YKL009W, strain mrt4, stronger effect = lower value 1.03 | S. cerevisiae deletion strains, locus YKL068W, stronger effect = lower value 0.987 | S. cerevisiae deletion strains, locus YKL085W, strain MDH1 (second series), stronger effect = lower value 0.984 | S. cerevisiae deletion strains, locus YKL085W, strain MDH1, stronger effect = lower value 0.984 | S. cerevisiae deletion strains, locus YKL160W, strain elf1, stronger effect = lower value 0.972 | S. cerevisiae deletion strains, locus YKL190W, strain CNB1, stronger effect = lower value 1 | S. cerevisiae deletion strains, locus YKR001C, strain vps1, stronger effect = lower value 1 | S. cerevisiae deletion strains, locus YKR026C, strain gcn3, stronger effect = lower value 0.981 | S. cerevisiae deletion strains, locus YKR091W, strain srl3, stronger effect = lower value 0.984 | S. cerevisiae deletion strains, locus YLL001W, strain dnm1, stronger effect = lower value 0.966 | S. cerevisiae deletion strains, locus YLL026W, stronger effect = lower value 0.988 | S. cerevisiae deletion strains, locus YLL041C, strain sdh2, stronger effect = lower value 0.969 | S. cerevisiae deletion strains, locus YLR027C, strain aat2, stronger effect = lower value 0.982 | S. cerevisiae deletion strains, locus YLR039C, strain RIC1, stronger effect = lower value 1 | S. cerevisiae deletion strains, locus YLR058C, strain SHM2, stronger effect = lower value 1.01 | S. cerevisiae deletion strains, locus YLR102C, strain apc9, stronger effect = lower value 0.99 | S. cerevisiae deletion strains, locus YLR113W, strain HOG1, stronger effect = lower value 1 | S. cerevisiae deletion strains, locus YLR221C, strain rsa3, stronger effect = lower value 0.95 | S. cerevisiae deletion strains, locus YLR258W, strain gsy2, stronger effect = lower value 0.986 | S. cerevisiae deletion strains, locus YLR262C, strain YPT6 (second series), stronger effect = lower value 1 | S. cerevisiae deletion strains, locus YLR262C, strain YPT6, stronger effect = lower value 1.03 | S. cerevisiae deletion strains, locus YLR268W, strain sec22, stronger effect = lower value 0.998 | S. cerevisiae deletion strains, locus YLR320W, strain mms22, stronger effect = lower value 0.976 | S. cerevisiae deletion strains, locus YLR330W, strain CHS5, stronger effect = lower value 1 | S. cerevisiae deletion strains, locus YLR342W, strain FKS1 (second series), stronger effect = lower value 0.994 | S. cerevisiae deletion strains, locus YLR342W, strain FKS1, stronger effect = lower value 0.99 | S. cerevisiae deletion strains, locus YLR357W, strain rsc2, stronger effect = lower value 0.975 | S. cerevisiae deletion strains, locus YLR370C, strain arc18, stronger effect = lower value 0.959 | S. cerevisiae deletion strains, locus YLR371W, strain rom2, stronger effect = lower value 0.998 | S. cerevisiae deletion strains, locus YLR384C, strain iki3, stronger effect = lower value 0.976 | S. cerevisiae deletion strains, locus YLR418C, strain cdc73, stronger effect = lower value 0.992 | S. cerevisiae deletion strains, locus YML016C, strain PPZ1, stronger effect = lower value 0.995 | S. cerevisiae deletion strains, locus YML032C, strain rad52, stronger effect = lower value 0.994 | S. cerevisiae deletion strains, locus YML120C, strain ndi1, stronger effect = lower value 0.969 | S. cerevisiae deletion strains, locus YML124C, strain tub3, stronger effect = lower value 0.992 | S. cerevisiae deletion strains, locus YMR058W, strain fet3, stronger effect = lower value 0.98 | S. cerevisiae deletion strains, locus YMR078C, strain ctf18, stronger effect = lower value 0.99 | S. cerevisiae deletion strains, locus YMR125W, strain sto1, stronger effect = lower value 0.96 | S. cerevisiae deletion strains, locus YMR129W, stronger effect = lower value 0.989 | S. cerevisiae deletion strains, locus YMR205C, strain PFK2, stronger effect = lower value 0.965 | S. cerevisiae deletion strains, locus YMR223W, strain ubp8, stronger effect = lower value 0.998 | S. cerevisiae deletion strains, locus YMR231W, strain pep5, stronger effect = lower value 0.974 | S. cerevisiae deletion strains, locus YMR307W, strain GAS1, stronger effect = lower value 0.973 | S. cerevisiae deletion strains, locus YNL067W, strain RPL9B, stronger effect = lower value 1.01 | S. cerevisiae deletion strains, locus YNL071W, strain lat1, stronger effect = lower value 0.987 | S. cerevisiae deletion strains, locus YNL128W, strain TEP1, stronger effect = lower value 1.02 | S. cerevisiae deletion strains, locus YNL183C, strain NPR1, stronger effect = lower value 0.975 | S. cerevisiae deletion strains, locus YNL209W, strain ssb2, stronger effect = lower value 0.989 | S. cerevisiae deletion strains, locus YNL233W, strain BNI4, stronger effect = lower value 1.01 | S. cerevisiae deletion strains, locus YNL248C, strain rpa49, stronger effect = lower value 0.97 | S. cerevisiae deletion strains, locus YNL250W, strain rad50, stronger effect = lower value 1 | S. cerevisiae deletion strains, locus YNL271C, strain bni1, stronger effect = lower value 0.982 | S. cerevisiae deletion strains, locus YNL298W, strain CLA4, stronger effect = lower value 0.995 | S. cerevisiae deletion strains, locus YNL307C, strain MCK1, stronger effect = lower value 1 | S. cerevisiae deletion strains, locus YNL322C, strain KRE1 (second series), stronger effect = lower value 0.945 | S. cerevisiae deletion strains, locus YNL322C, strain KRE1, stronger effect = lower value 1.01 | S. cerevisiae deletion strains, locus YNR049C, strain mso1, stronger effect = lower value 0.976 | S. cerevisiae deletion strains, locus YNR052C, strain pop2, stronger effect = lower value 0.994 | S. cerevisiae deletion strains, locus YOL006C, strain TOP1, stronger effect = lower value 1.02 | S. cerevisiae deletion strains, locus YOL012C, strain htz1 0.647 | S. cerevisiae deletion strains, locus YOL147C, strain pex11, stronger effect = lower value 0.987 | S. cerevisiae deletion strains, locus YOR001W, strain rrp6, stronger effect = lower value 0.999 | S. cerevisiae deletion strains, locus YOR061W, strain CKA2, stronger effect = lower value 1 | S. cerevisiae deletion strains, locus YOR069W, strain VPS5, stronger effect = lower value 1 | S. cerevisiae deletion strains, locus YOR070C, strain gyp1, stronger effect = lower value 0.976 | S. cerevisiae deletion strains, locus YOR080W, strain dia2, stronger effect = lower value 0.973 | S. cerevisiae deletion strains, locus YOR083W, strain WHI5, stronger effect = lower value 0.983 | S. cerevisiae deletion strains, locus YOR106W, strain vam3, stronger effect = lower value 0.972 | S. cerevisiae deletion strains, locus YOR136W, strain idh2, stronger effect = lower value 1 | S. cerevisiae deletion strains, locus YOR144C, strain elg1, stronger effect = lower value 0.993 | S. cerevisiae deletion strains, locus YOR184W, strain ser1, stronger effect = lower value 1 | S. cerevisiae deletion strains, locus YOR231W, strain MKK1, stronger effect = lower value 1.04 | S. cerevisiae deletion strains, locus YOR265W, strain rbl2, stronger effect = lower value 0.99 | S. cerevisiae deletion strains, locus YOR270C, strain vph1, stronger effect = lower value 0.983 | S. cerevisiae deletion strains, locus YOR290C, strain snf2, stronger effect = lower value 0.959 | S. cerevisiae deletion strains, locus YOR316C, strain cot1, stronger effect = lower value 1.01 | S. cerevisiae deletion strains, locus YPL051W, strain arl3, stronger effect = lower value 1 | S. cerevisiae deletion strains, locus YPL078C, strain atp4, stronger effect = lower value 0.983 | S. cerevisiae deletion strains, locus YPL106C, strain sse1, stronger effect = lower value 0.936 | S. cerevisiae deletion strains, locus YPL240C, strain hsp82, stronger effect = lower value 0.979 | S. cerevisiae deletion strains, locus YPL241C, strain CIN2, stronger effect = lower value 0.999 | S. cerevisiae deletion strains, locus YPL256C, strain CLN2, stronger effect = lower value 1.02 | S. cerevisiae deletion strains, locus YPR119W, strain clb2, stronger effect = lower value 0.99 | S. cerevisiae deletion strains, locus YPR141C, strain kar3, stronger effect = lower value 0.984 | S. cerevisiae deletion strains, locus YPR163C, strain tif3, stronger effect = lower value 0.993 | S. cerevisiae deletion strains, locus YPR167C, strain met16, stronger effect = lower value 0.997 | S. cerevisiae deletion strains, strain wtn01, stronger effect = lower value 0.995 | S. cerevisiae strains, strain wild type, stronger effect = lower value 1
